Results: PubChem BioAssay AID1159580 (chemical genetic matrix, 2015)
About 2,000 (36%) of roughly 5,500 compounds were called active. Not shown: some 18% with an inconclusive outcome. Rule as the data show it: active = normalized growth mostly below about 0.91 (no sharp cut-off); inconclusive = no clear call, values can overlap the other calls; inactive = mostly above about 0.92. The list shows a part of the results.

Assay: chemical genetic growth profiling, strain panel (AID 1159580);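 also: tested at 20 µM; growth read once vehicle control cultures reached saturation at 30 °C; 1 = growth at the plate median or of vehicle wells; lower values mean less growth of the strain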
Conditions: growth OD

Measured: normalized growth

S=P(N1CC1)(N1CC1)N1CC1
inactive: S. cerevisiae deletion strains, locus YKL009W, strain mrt4, active compounds read low 0.99 | S. cerevisiae deletion strains, locus YKL068W, active compounds read low 1.01 | S. cerevisiae deletion strains, locus YKL085W, strain MDH1 (second series), active compounds read low 0.997 | S. cerevisiae deletion strains, locus YKL085W, strain MDH1, active compounds read low 0.997 | S. cerevisiae deletion strains, locus YKL160W, strain elf1, active compounds read low 1.01 | S. cerevisiae deletion strains, locus YKL190W, strain CNB1, active compounds read low 1 | S. cerevisiae deletion strains, locus YKR001C, strain vps1, active compounds read low 0.994 | S. cerevisiae deletion strains, locus YKR026C, strain gcn3, active compounds read low 0.976 | S. cerevisiae deletion strains, locus YKR091W, strain srl3, active compounds read low 1 | S. cerevisiae deletion strains, locus YLL001W, strain dnm1, active compounds read low 1 | S. cerevisiae deletion strains, locus YLL026W, active compounds read low 1 | S. cerevisiae deletion strains, locus YLL041C, strain sdh2, active compounds read low 1.01 | S. cerevisiae deletion strains, locus YLR027C, strain aat2, active compounds read low 1.01 | S. cerevisiae deletion strains, locus YLR039C, strain RIC1, active compounds read low 1.03 | S. cerevisiae deletion strains, locus YLR058C, strain SHM2, active compounds read low 1.01 | S. cerevisiae deletion strains, locus YLR102C, strain apc9, active compounds read low 1.01 | S. cerevisiae deletion strains, locus YLR113W, strain HOG1, active compounds read low 0.995 | S. cerevisiae deletion strains, locus YLR221C, strain rsa3, active compounds read low 0.996 | S. cerevisiae deletion strains, locus YLR258W, strain gsy2, active compounds read low 1.01 | S. cerevisiae deletion strains, locus YLR262C, strain YPT6 (second series), active compounds read low 1.02 | S. cerevisiae deletion strains, locus YLR262C, strain YPT6, active compounds read low 1.02 | S. cerevisiae deletion strains, locus YLR268W, strain sec22, active compounds read low 0.989 | S. cerevisiae deletion strains, locus YLR320W, strain mms22, active compounds read low 0.994 | S. cerevisiae deletion strains, locus YLR330W, strain CHS5, active compounds read low 1.01 | S. cerevisiae deletion strains, locus YLR342W, strain FKS1 (second series), active compounds read low 1.03 | S. cerevisiae deletion strains, locus YLR342W, strain FKS1, active compounds read low 1.01 | S. cerevisiae deletion strains, locus YLR357W, strain rsc2, active compounds read low 1.03 | S. cerevisiae deletion strains, locus YLR370C, strain arc18, active compounds read low 1.01 | S. cerevisiae deletion strains, locus YLR371W, strain rom2, active compounds read low 1.01 | S. cerevisiae deletion strains, locus YLR384C, strain iki3, active compounds read low 0.994 | S. cerevisiae deletion strains, locus YLR418C, strain cdc73, active compounds read low 0.977 | S. cerevisiae deletion strains, locus YML016C, strain PPZ1, active compounds read low 1 | S. cerevisiae deletion strains, locus YML032C, strain rad52, active compounds read low 1 | S. cerevisiae deletion strains, locus YML120C, strain ndi1, active compounds read low 1.01 | S. cerevisiae deletion strains, locus YML124C, strain tub3, active compounds read low 1 | S. cerevisiae deletion strains, locus YMR058W, strain fet3, active compounds read low 1.02 | S. cerevisiae deletion strains, locus YMR078C, strain ctf18, active compounds read low 1 | S. cerevisiae deletion strains, locus YMR125W, strain sto1, active compounds read low 1 | S. cerevisiae deletion strains, locus YMR129W, active compounds read low 1.01 | S. cerevisiae deletion strains, locus YMR205C, strain PFK2, active compounds read low 1.01 | S. cerevisiae deletion strains, locus YMR223W, strain ubp8, active compounds read low 1 | S. cerevisiae deletion strains, locus YMR231W, strain pep5, active compounds read low 0.993 | S. cerevisiae deletion strains, locus YMR263W, strain SAP30, active compounds read low 1.02 | S. cerevisiae deletion strains, locus YMR307W, strain GAS1, active compounds read low 1.04 | S. cerevisiae deletion strains, locus YNL067W, strain RPL9B, active compounds read low 1.01 | S. cerevisiae deletion strains, locus YNL071W, strain lat1, active compounds read low 1.02 | S. cerevisiae deletion strains, locus YNL128W, strain TEP1, active compounds read low 1.01 | S. cerevisiae deletion strains, locus YNL153C, strain GIM3, active compounds read low 0.997 | S. cerevisiae deletion strains, locus YNL183C, strain NPR1, active compounds read low 0.932 | S. cerevisiae deletion strains, locus YNL209W, strain ssb2, active compounds read low 1.02 | S. cerevisiae deletion strains, locus YNL233W, strain BNI4, active compounds read low 0.998 | S. cerevisiae deletion strains, locus YNL248C, strain rpa49, active compounds read low 0.999 | S. cerevisiae deletion strains, locus YNL250W, strain rad50, active compounds read low 0.995 | S. cerevisiae deletion strains, locus YNL271C, strain bni1, active compounds read low 1.01 | S. cerevisiae deletion strains, locus YNL298W, strain CLA4, active compounds read low 1.02 | S. cerevisiae deletion strains, locus YNL307C, strain MCK1, active compounds read low 1.01 | S. cerevisiae deletion strains, locus YNL322C, strain KRE1 (second series), active compounds read low 1.01 | S. cerevisiae deletion strains, locus YNL322C, strain KRE1, active compounds read low 1.01 | S. cerevisiae deletion strains, locus YNR049C, strain mso1, active compounds read low 1.01 | S. cerevisiae deletion strains, locus YNR052C, strain pop2, active compounds read low 1 | S. cerevisiae deletion strains, locus YOL006C, strain TOP1, active compounds read low 1.04 | S. cerevisiae deletion strains, locus YOL012C, strain htz1 0.982 | S. cerevisiae deletion strains, locus YOL147C, strain pex11, active compounds read low 1.04 | S. cerevisiae deletion strains, locus YOR001W, strain rrp6, active compounds read low 1.01 | S. cerevisiae deletion strains, locus YOR061W, strain CKA2, active compounds read low 1.01 | S. cerevisiae deletion strains, locus YOR069W, strain VPS5, active compounds read low 0.992 | S. cerevisiae deletion strains, locus YOR070C, strain gyp1, active compounds read low 1.01 | S. cerevisiae deletion strains, locus YOR080W, strain dia2, active compounds read low 1 | S. cerevisiae deletion strains, locus YOR083W, strain WHI5, active compounds read low 0.997 | S. cerevisiae deletion strains, locus YOR106W, strain vam3, active compounds read low 0.997 | S. cerevisiae deletion strains, locus YOR136W, strain idh2, active compounds read low 1 | S. cerevisiae deletion strains, locus YOR144C, strain elg1, active compounds read low 1.01 | S. cerevisiae deletion strains, locus YOR184W, strain ser1, active compounds read low 1.01 | S. cerevisiae deletion strains, locus YOR231W, strain MKK1, active compounds read low 1 | S. cerevisiae deletion strains, locus YOR265W, strain rbl2, active compounds read low 1.01 | S. cerevisiae deletion strains, locus YOR270C, strain vph1, active compounds read low 1.01 | S. cerevisiae deletion strains, locus YOR290C, strain snf2, active compounds read low 1.01 | S. cerevisiae deletion strains, locus YOR316C, strain cot1, active compounds read low 1 | S. cerevisiae deletion strains, locus YPL051W, strain arl3, active compounds read low 1.01 | S. cerevisiae deletion strains, locus YPL055C, strain LGE1, active compounds read low 0.989 | S. cerevisiae deletion strains, locus YPL078C, strain atp4, active compounds read low 1.01 | S. cerevisiae deletion strains, locus YPL106C, strain sse1, active compounds read low 1.02 | S. cerevisiae deletion strains, locus YPL240C, strain hsp82, active compounds read low 0.996 | S. cerevisiae deletion strains, locus YPL241C, strain CIN2, active compounds read low 0.991 | S. cerevisiae deletion strains, locus YPL256C, strain CLN2, active compounds read low 0.991 | S. cerevisiae deletion strains, locus YPR119W, strain clb2, active compounds read low 1.01 | S. cerevisiae deletion strains, locus YPR141C, strain kar3, active compounds read low 0.996 | S. cerevisiae deletion strains, locus YPR163C, strain tif3, active compounds read low 1 | S. cerevisiae deletion strains, locus YPR167C, strain met16, active compounds read low 0.992 | S. cerevisiae deletion strains, strain wtn01, active compounds read low 0.983 | S. cerevisiae strains, strain wild type, active compounds read low 1.01
